This is a sample that favours compounds with a hit; in the whole collection about 6.6% have one here.
BoNT-A LC inh2 – BoNT/A light chain protease inhibitors, primary screen, biochemical, flow cytometry, MLPCN library; 360,000 tested, 0.17% active; AID 588499, 2011; Botulinum neurotoxin type A light chain protease (Clostridium botulinum A str. ATCC 3502); multiplex microsphere protease substrate cleavage; inhibition, % at 10 µM; also: plate controls were buffer without enzyme for full effect and enzyme alone for no effect
Autofluor counter – compound fluorescence in toxin protease inhibitor counterscreen; AID 624483; 360,000 tested, 3.1% active; fluorescence intensity (no concentration beside the values); compound autofluorescence counterscreen, microsphere flow cytometry; hits give high values; in the data active = fluorescence intensity above about 16000; inconclusive = no clear call, values can overlap the other calls
Anthrax LF inh2 – Bacillus anthracis LF protease inhibitors, primary screen, biochemical, multiplex microsphere, MLPCN library; Lethal factor (Bacillus anthracis), P15917; multiplex microsphere protease cleavage assay; inhibition, % at 10 µM; 360,000 tested, 0.12% active; AID 588501, 2011; also: plate controls were buffer without enzyme for full effect and enzyme alone for no effect
Target sequence (P15917 whole entry, looked up): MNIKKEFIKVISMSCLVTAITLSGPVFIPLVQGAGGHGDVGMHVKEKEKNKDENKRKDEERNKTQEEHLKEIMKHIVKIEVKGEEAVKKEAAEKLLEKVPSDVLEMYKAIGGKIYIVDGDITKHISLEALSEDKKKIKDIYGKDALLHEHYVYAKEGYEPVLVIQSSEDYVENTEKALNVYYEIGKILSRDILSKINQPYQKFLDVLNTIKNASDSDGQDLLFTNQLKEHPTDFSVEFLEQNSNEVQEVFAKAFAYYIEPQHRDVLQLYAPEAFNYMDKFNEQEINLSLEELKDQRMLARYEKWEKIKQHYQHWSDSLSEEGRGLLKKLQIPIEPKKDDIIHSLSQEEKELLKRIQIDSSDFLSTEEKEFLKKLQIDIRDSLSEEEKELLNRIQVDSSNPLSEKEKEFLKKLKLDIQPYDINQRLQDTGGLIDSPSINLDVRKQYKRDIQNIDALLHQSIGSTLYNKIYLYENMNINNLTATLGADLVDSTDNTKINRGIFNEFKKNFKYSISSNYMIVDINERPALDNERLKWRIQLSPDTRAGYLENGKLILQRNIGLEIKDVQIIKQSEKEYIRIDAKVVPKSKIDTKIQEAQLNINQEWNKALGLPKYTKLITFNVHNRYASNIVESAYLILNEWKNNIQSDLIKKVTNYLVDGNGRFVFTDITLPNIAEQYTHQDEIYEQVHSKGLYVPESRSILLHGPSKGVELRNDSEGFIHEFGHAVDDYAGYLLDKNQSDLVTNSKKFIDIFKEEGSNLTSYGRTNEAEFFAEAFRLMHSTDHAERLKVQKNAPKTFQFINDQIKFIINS
GDH-TPI counter – GDH-TPI coupling enzyme inhibitors, primary screen, artefact control for M. tuberculosis FBA inhibitor project, biochemical, absorbance, full deck; GDH-TPI coupled enzyme counterscreen, NADH absorbance; inhibition, % at 4.8 µM; 360,000 tested, 1.2% active; in the data active = inhibition above about 30%;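 also: 0% = DMSO wells and 100% = wells lacking the enzyme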
Mtb FBA inh – Mtb FBA enzyme inhibitors, primary screen, biochemical, fluorescence, strain H37Rv; Fructose-bisphosphate aldolase (Mycobacterium tuberculosis (strain ATCC 25618 / H37Rv)), …; purified M. tuberculosis FBA, fluorescence read-out; inhibition, % at 1 µM; 360,000 tested, 2.3% active; AID 588726, 2011; in the data active = inhibition above about 27%;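 also: 0% = vehicle and 100% = reference inhibitor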
BoNT F protease – BoNT/F light chain protease inhibitors, primary screen, biochemical, flow cytometry, MLPCN library | Multiplex microsphere protease cleavage assay | inhibition, % at 10 µM | 360,000 tested, 0.22% active | AID 588497, 2011; in the data active = inhibition above about 35%, passing the limit was not always enough; inconclusive = no clear call, values can overlap the other calls; also: plate controls were buffer without enzyme for full effect and enzyme alone for no effect
* hit, by the source's call. Rule as the data show it, unless noted: active = inhibition above about 30%; inconclusive = no clear call, values can overlap the other calls; inactive = below that.

Cn1c2ccccc2c2c(C(=O)NCC3CCCO3)cn(C3CCCC3)c(=O)c21 (stereo unspecified) was read as BoNT-A LC inh2 1.0, Autofluor counter 4762, Anthrax LF inh2 -0.8, GDH-TPI counter 11.9, Mtb FBA inh 12.1 and BoNT F protease 11.9.
C=CC(C)(C)c1[nH]cnc1/C=C1\NC(=O)C(C(C)C)NC1=O (stereo unspecified) was read as BoNT-A LC inh2 -0.3, Autofluor counter 4103, Anthrax LF inh2 -3.6, GDH-TPI counter 32.4*, Mtb FBA inh 4.8 and BoNT F protease -8.0.
COC(=O)C(C)N1CCC(=O)c2ccccc2S1(=O)=O (stereo unspecified) was read as BoNT-A LC inh2 0.5, Autofluor counter 3598, Anthrax LF inh2 6.3, GDH-TPI counter -6.7, Mtb FBA inh 2.4 and BoNT F protease -1.2.
For O=C(NCCc1ccccc1F)C1CCCN1S(=O)(=O)c1ccc2ccccc2c1 (stereo unspecified) the results were BoNT-A LC inh2 0.2, Autofluor counter 20558*, Anthrax LF inh2 -4.1, GDH-TPI counter -1.2, Mtb FBA inh 0.6 and BoNT F protease -3.0.
`O=C(Nc1cc2nn(-c3ccccc3)nc2cc1Cl)c1ccco1` gave BoNT-A LC inh2 0.7, Autofluor counter 3711, Anthrax LF inh2 -3.6, GDH-TPI counter 38.1*, Mtb FBA inh 9.4 and BoNT F protease -7.9.
For COc1cc(C2NC(=O)NC(C)=C2C(=O)OC2CCCCC2)cc(Cl)c1O (stereo unspecified) the results were BoNT-A LC inh2 -4.6, Autofluor counter 3868, Anthrax LF inh2 -11.8, GDH-TPI counter 5.4, Mtb FBA inh 184.4* and BoNT F protease -6.6.
For CCOC(=O)N1CCN(c2c(NCCc3ccc(OCC)c(OCC)c3)c(=O)c2=O)CC1 the results were BoNT-A LC inh2 -3.6, Autofluor counter 24406*, Anthrax LF inh2 0.5, GDH-TPI counter 16.1, Mtb FBA inh -1.8 and BoNT F protease -5.0.
COc1ccc(NS(=O)(=O)c2cccc(C(=O)O)c2)cc1S(=O)(=O)N1CCCCC1 was read as GDH-TPI counter 8.2 and Mtb FBA inh 4.2.
O=C(O)CCc1nc2ccccc2n(CCc2ccccc2)c1=O was read as BoNT-A LC inh2 0.1, Autofluor counter 2898, Anthrax LF inh2 -3.6, GDH-TPI counter 9.1, Mtb FBA inh 13.3 and BoNT F protease -5.3.
For CCCCCn1c(=O)[nH]c2cc(C(=O)NCCCN(CC)CC)ccc2c1=O the results were BoNT-A LC inh2 0.4, Autofluor counter 6292, Anthrax LF inh2 -1.6, GDH-TPI counter 16.3, Mtb FBA inh 2.7 and BoNT F protease -1.2.
For COc1cc(C(C[N+](=O)[O-])c2c(C)[nH]c3ccccc23)cc(OC)c1OC (stereo unspecified) the results were BoNT-A LC inh2 -0.3, Autofluor counter 21574*, Anthrax LF inh2 -1.5, GDH-TPI counter 14.6, Mtb FBA inh -0.5 and BoNT F protease -3.2.
`CC(=O)c1ccc(NC(=O)C2(c3ccccc3)CCOCC2)cc1` gave BoNT-A LC inh2 -1.5, Autofluor counter 3339, Anthrax LF inh2 -0.7, GDH-TPI counter -1.3, Mtb FBA inh 3.0 and BoNT F protease -18.2.
Screening CC1(C)CC(=O)C2=C(C1)c1c(ccc3ccccc13)NC2c1ccc(OCC(=O)O)cc1 (stereo unspecified) returned BoNT-A LC inh2 0.2, Autofluor counter 3831, Anthrax LF inh2 -5.2, GDH-TPI counter 17.8, Mtb FBA inh active and BoNT F protease 27.9.
Screening COC(=O)c1ccc(Oc2nc(C(N)=O)cc(-c3ccccc3)n2)cc1 returned BoNT-A LC inh2 0.0, Autofluor counter 6089, Anthrax LF inh2 5.2, GDH-TPI counter 7.3, Mtb FBA inh 1.1 and BoNT F protease -7.7.
`CCC(C)(C(=O)NC1CCCC1)N(Cc1ccco1)C(=O)c1ccccn1` (stereo unspecified) gave BoNT-A LC inh2 -0.3, Autofluor counter 6142, Anthrax LF inh2 2.3, GDH-TPI counter -2.8, Mtb FBA inh 6.0 and BoNT F protease -4.0.
COCCn1c(N)c(C(=O)NCC2CCCO2)c2nc3ccccc3nc21 (stereo unspecified) was read as BoNT-A LC inh2 8.1, Autofluor counter 2861, Anthrax LF inh2 2.4, GDH-TPI counter 17.5, Mtb FBA inh active and BoNT F protease -1.6.
`COc1ccccc1CNC(=O)C(=O)NCC1OCCN1S(=O)(=O)c1ccc(Br)cc1` (stereo unspecified) gave BoNT-A LC inh2 -1.8, Autofluor counter 4903, Anthrax LF inh2 1.2, GDH-TPI counter 4.1, Mtb FBA inh -0.2 and BoNT F protease -10.3.
`O=C(CNC(=O)c1ccccc1F)NC1CC1` gave BoNT-A LC inh2 inconclusive, Autofluor counter 19571*, Anthrax LF inh2 2.0, GDH-TPI counter -4.8, Mtb FBA inh -1.5 and BoNT F protease 2.4.
Screening O=S(=O)(c1ccc2oc3ccccc3c2c1)N1CCOCC1 returned BoNT-A LC inh2 -0.2, Autofluor counter 16805*, Anthrax LF inh2 -1.1, GDH-TPI counter 6.3, Mtb FBA inh -1.2 and BoNT F protease -3.6.
Screening CC(c1ccccc1)C1C(C#N)=C(N)OC2=C1C(=O)CC(C)(C)C2 (stereo unspecified) returned BoNT-A LC inh2 -1.6, Autofluor counter 23366*, Anthrax LF inh2 -1.1, GDH-TPI counter 5.8, Mtb FBA inh 6.0 and BoNT F protease 0.0.
`CCOC(=O)Cc1nnc(NC(=O)c2ncn[nH]2)s1` gave BoNT-A LC inh2 -2.5, Autofluor counter 23312*, Anthrax LF inh2 -8.3, GDH-TPI counter 0.0, Mtb FBA inh -0.7 and BoNT F protease -2.3.
For Cc1csc2ncc(C(=O)Nc3ccccc3F)c(=O)n12 the results were BoNT-A LC inh2 -0.4, Autofluor counter 5687, Anthrax LF inh2 -2.8, GDH-TPI counter 30.8*, Mtb FBA inh -1.7 and BoNT F protease -10.7.
Screening N#Cc1c(N2CCCCC2)nc(N)c2c(N)nc3c(c12)CC(CCl)O3 (stereo unspecified) returned BoNT-A LC inh2 0.1, Autofluor counter 4148, Anthrax LF inh2 0.7, GDH-TPI counter 6.8, Mtb FBA inh 16.3 and BoNT F protease 4.8.
Screening Cc1cccc(CSc2nnc(N)n2-c2ccccc2)c1 returned BoNT-A LC inh2 -1.2, Autofluor counter 22675*, Anthrax LF inh2 -7.2, GDH-TPI counter 0.0, Mtb FBA inh 0.3 and BoNT F protease -1.1.
CNC(=O)c1ccc(-n2cccn2)nc1 was read as BoNT-A LC inh2 4.0, Autofluor counter 3182, Anthrax LF inh2 -1.4, GDH-TPI counter 4.8, Mtb FBA inh 4.7 and BoNT F protease 11.5.
CN=C1SC(CC(=O)Nc2ccccc2F)C(=O)N1/N=C/c1ccc(O)c(OC)c1 (stereo unspecified) was read as GDH-TPI counter 51.6* and Mtb FBA inh 2.9.
`COc1ccc2cc3cc(C(=O)N(C)C4CCCCC4)oc3nc2c1` gave BoNT-A LC inh2 -2.1, Autofluor counter 5459, Anthrax LF inh2 2.3, GDH-TPI counter 38.9*, Mtb FBA inh 24.1 and BoNT F protease 0.7.
